# Compound activity as filed in PubChem.
# Shown are actives, neighbours in structure and some others; about 12% of the full set was active somewhere.
# AmpC detergent = inhibitors of E. coli AmpC beta-lactamase with detergent; AmpC hydrolysis of nitrocefin, absorbance 480 nm, 0.01% Triton; Potency, µM (doses to about 114 µM), for the others: at the top dose activity change, negative = inhibition, actives largely listed as inhibitors; hit rate 0.041% among 370,000; AID 485294;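 also: 0% = no-compound wells and -100% = no-enzyme wells; nearly all actives have a fitted effect of over 25% in size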
# Target sequence (P00811 whole entry, looked up): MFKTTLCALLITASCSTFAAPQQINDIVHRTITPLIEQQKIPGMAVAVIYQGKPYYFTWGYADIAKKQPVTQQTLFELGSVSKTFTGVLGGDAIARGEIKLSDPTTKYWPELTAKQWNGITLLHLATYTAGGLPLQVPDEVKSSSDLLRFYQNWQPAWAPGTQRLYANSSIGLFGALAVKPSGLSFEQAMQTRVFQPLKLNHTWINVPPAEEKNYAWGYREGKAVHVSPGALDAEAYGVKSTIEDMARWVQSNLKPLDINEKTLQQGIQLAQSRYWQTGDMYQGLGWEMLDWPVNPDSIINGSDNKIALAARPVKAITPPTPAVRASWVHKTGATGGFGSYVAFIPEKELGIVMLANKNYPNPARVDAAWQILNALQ
#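 20 mM phosphate pH 7.0 + 0.01% (detergent screen) or 0.0001% Triton X-100; 5.3 nM AmpC reagent; cpd preinc 15 min RT; nitrocefin (800 uM stock) to start; A480 q20 s × 4 min; Activity was normalised to no-enzyme and no-compound control wells.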
# AmpC inh no detg = AmpC beta-lactamase inhibition without detergent; P00811; AmpC nitrocefin hydrolysis, absorbance 480 nm, 0.0001% Triton; Potency, µM (doses to about 57.1 µM), for the others: at the top dose activity change, negative = inhibition, hits mostly inhibitors; hit rate 0.52% among 330,000; AID 485341;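 also: plate controls were no compound for no effect and no enzyme for full effect; nearly all actives have a fitted effect of over 20% in size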
#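 20 mM phosphate pH 7.0 + 0.01% (detergent screen) or 0.0001% Triton X-100; 5.3 nM AmpC reagent; cpd preinc 15 min RT; nitrocefin (800 uM stock) to start; A480 q20 s × 4 min; Activity was normalised to no-enzyme and no-compound control wells.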
# Sm TGR inh = inhibitors of Schistosoma mansoni thioredoxin glutathione reductase; hit rate 3% among 360,000; AID 485364; Q962Y6; Potency, µM (series often up to 114 µM), inactives show at the highest dose activity change, negative = inhibition, actives largely listed as inhibitors; purified TGR, DTNB reduction, TNB absorbance 405 nm; also: % is scaled to controls: 0 for no effect and ±100 for the full control effect; nearly all actives have a fitted effect of over 60% in size
#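 First, TGR (20 nM dispensed) and NADPH were mixed with compound. Second, a 15 min room-temperature incubation followed. Third, further NADPH and then DTNB were added to start the reaction. Finally, TNB absorbance was monitored kinetically.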
# Pf growth 96h = P. falciparum growth inhibition at 96 hour, primary screen for plastid delayed-death inhibitors; P. falciparum luciferase reporter growth, 96 h; hit rate 6.9% among 320,000; Potency, µM (titrated, usually from 28.7 µM), inactives show at the top dose activity change, negative = inhibition, hits mostly inhibitors; also: % is scaled to controls: 0 for no effect and ±100 for the full control effect
#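 Erythrocytes infected with luciferase-expressing P. falciparum were dispensed at 2% hematocrit and 0.05% parasitemia (final), then incubated with compounds 96 hours at 37 C in 5% CO2. Luminescence after detection reagent addition reported growth.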
# SARS PLP yeast = inhibitors of SARS-CoV papain-like protease in yeast; Potency, µM (titrated, usually from 32.9 µM), for inactives: at the highest dose activity, positive = growth rescue, actives largely listed as activators; S. cerevisiae expressing SARS-CoV PLpro, growth rescue; AID 485353; hit rate 0.19% among 330,000; calls by dose curve; also: 0% is about no effect; nearly all actives have a fitted effect of over 55% in size
# Pf growth 48h = inhibits P. falciparum growth in the first generation, 48 h; hit rate 5.9% among 310,000; Potency, µM (series often up to 28.7 µM), inactives show at the highest dose activity change, negative = inhibition, hits mostly inhibitors; P. falciparum luciferase growth in erythrocytes, 48 h; also: % is scaled to controls: 0 for no effect and ±100 for the full control effect
#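 First compound was added to culture medium, then infected red cells at 0.1% parasitemia and 2% hematocrit (final). After incubation at 37 C under 5% CO2, luciferase detection reagent was dispensed and light output recorded.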
# * hit, by the source's call; ? = inconclusive; . = not tested or not shown. Unless noted, calls follow the shape of the dose curve; as a rule, active = well fitted curve in the direction sought with a large enough effect; inconclusive = small, poorly fitted or top-dose-only effect, or another doubt; inactive = no such curve, though single readings can be large; an effect the other way counts as inactive or inconclusive. Potency is read from the fitted curve at half-maximal effect.
SMILES,AmpC detergent,AmpC inh no detg,Sm TGR inh,Pf growth 96h,SARS PLP yeast,Pf growth 48h
CCOc1ccc(-c2cc3nc(C4CCN(C(=O)OC(C)(C)C)CC4)c(C(=O)O)cn3n2)cc1,?,69.2%,-10.8%,?,-19.5%,0.465µM*
Cc1cccc(NC2=NC(C)(C)N=C(N)N2)c1,-4.9%,-18.0%,1.9%,-22.8%,0.8%,0.0059µM*
OC(COCc1ccco1)CN1CCN(C(c2ccccc2)c2ccccc2)CC1 (centres undefined),-7.2%,68.8%,-5.5%,6.57µM*,-0.1%,10.4µM*
COc1ccc(S(=O)(=O)N2CCOCC2)cc1NC(=O)Cc1c(Cl)cccc1Cl,?,-17.8%,-4.5%,8.28µM*,-4.1%,?
Cc1cc(C)c(S(=O)(=O)N2CCCc3ccccc32)c(C)c1,2.2%,-23.2%,2.7%,?,-2.4%,13.1µM*
COc1cc(/C=C(\C#N)c2nc3ccccc3[nH]2)cc(Br)c1OCc1ccccc1,-15.4%,?,-13.6%,-15.3%,-21.5%,2.94µM*
Cc1cc(-c2ccc(C(C)C)c(S(=O)(=O)NCc3ccco3)c2)on1,?,-36.2%,?,?,-11.7%,-19.1%
COc1ccc(CCNCc2cc3ccc(C)cc3[nH]c2=O)cc1OC,?,-16.1%,-13.4%,13.1µM*,1.1%,17.1%
COc1ccc2[nH]c(=O)c(CNc3ccccc3OC)cc2c1,-0.2%,-13.7%,17.8µM*,-3.1%,-1.0%,-19.0%
COc1ccccc1N(Cc1cc2ccc(C)cc2[nH]c1=O)C(C)=O,1.5%,13.2%,-15.4%,?,-0.8%,5.2%
Cc1ccc2nc(-c3ccccc3)cc(C(=O)NCCCn3ccnc3)c2c1,2.6%,60.2%,0.1%,?,-3.8%,13.1µM*
N#Cc1ccc(-c2csc(NNC(=O)c3ccccc3)n2)cc1,-13.2%,-37.4%,-7.1%,3.7µM*,-2.1%,11.7µM*
CCCn1c(N)c(C(=O)CSc2nnc(C3CC3)n2-c2ccccc2)c(=O)[nH]c1=O,-15.0%,-35.6%,-0.5%,10.4µM*,-6.5%,?
O=C(O)CCCC(=O)Nc1c(F)c(F)c(F)c(F)c1F,-15.2%,-1.8%,2.5%,0.5%,5.4%,71.2%
O=C(NC(=S)NCCC1=CCCCC1)c1ccco1,4.6%,-29.5%,-23.0%,?,2.9%,116.1%
COc1cc(CN2CCCC(N3CCN(c4ccccc4C)CC3)C2)ccc1O (centres undefined),0.6%,39.9%,?,55.1%,-0.6%,8.28µM*
CN(C)c1ccc(NC(=O)c2cccc(N3C(=O)C4C5C=CC(C5)C4C3=O)c2)cc1 (centres undefined),-1.2%,-17.8%,?,.,2.0%,121.6%
COc1ccc(-n2c(Cc3cccn3C)nnc2SCC(=O)Nc2cccc(F)c2)cc1,?,34.8%,?,?,2.8%,8.28µM*
CC[C@@]1(O)CC2CN(CCc3c([nH]c4ccccc34)[C@](C(=O)OC)(c3cc4c(cc3OC)N(C)C3[C@@](O)(C(=O)OC)C(OC(C)=O)[C@]5(CC)C=CCN6CC[C@@]43C65)C2)C1 (some centres undefined),.,.,.,0.536µM*,.,0.757µM*
COc1ccc(CNC(=O)c2onc(C)c2Cl)cc1,?,-8.3%,-6.8%,13.1µM*,1.5%,-2.6%
Cc1ccc(S(=O)(=O)NC(C)(C)CSc2nnc(Nc3ccccc3)s2)cc1,-10.4%,-41.1%,4.0%,11.7µM*,-3.7%,.
CCOc1ccc2c(c1)OC(c1ccccc1)(C(F)(F)F)NC2=O (centres undefined),?,-19.4%,-3.5%,0.233µM*,-21.3%,1.65µM*
C[C@](N)(Cc1ccc(O)c(O)c1)C(=O)O,?,?,22.4µM*,?,2.9%,21.9%
CC(C)(C)C(=O)NC(=S)NCCc1ccccc1,-4.9%,-29.1%,20µM*,-3.1%,26.6%,44.8%
COc1cccc(/C=C(\C#N)C(=O)Nc2ccc(NC(C)=O)cc2)c1OC,-2.1%,.,-7.6%,.,.,.
SMILES,AmpC detergent,AmpC inh no detg,Sm TGR inh,Pf growth 96h,SARS PLP yeast,Pf growth 48h
CCOC(=O)C1=C(CNCc2ccccc2Cl)NC(=O)NC1c1cccc([N+](=O)[O-])c1 (centres undefined),-10.5%,-17.5%,1.3%,0.928µM*,-0.5%,?
COC(=O)c1ccc(C23CC4(C2)[C@H](CN(C)[C@@H]4c2ccccc2)C3c2ccccc2)cc1 (some centres undefined),0.7%,49.8%,7.9%,?,1.6%,?
CC(=O)N(Cc1ccc2c(c1)OCO2)C1CC(=O)N(CCc2ccccc2)C1=O (centres undefined),-15.1%,15.2%,22.4µM*,?,-5.7%,11.8%
Cc1ccc(NC(=O)CSc2ncnc3ccccc23)cc1S(=O)(=O)N1CCCCC1,-13.9%,-8.7%,0.7%,?,-4.5%,?
CCN(CC)S(=O)(=O)c1ccc(N2CCCC2)c(NC(=O)Cc2ccccc2)c1,3.0%,-20.5%,-22.6%,?,-1.1%,?
O=C(Nc1ccc(F)cc1)C1CCC(CNc2c(N3CCCCC3)c(=O)c2=O)CC1 (centres undefined),9.5%,15.5%,10.6%,?,3.7%,11.7µM*
Cc1cc(NS(=O)(=O)c2ccc(NC(=O)/C=C/c3ccccc3)cc2)nc(C)n1,.,-21.4%,.,.,-1.8%,.
Cc1nn(Cc2nnc(SCC(=O)Nc3ccc(Cl)cc3)n2C)c(C)c1[N+](=O)[O-],2.9%,62.2%,-0.7%,-4.1%,4.9%,-10.2%
CC(C)(C)NCCOCCOc1ccccc1-c1ccccc1,3.0%,31.8%,5.7%,3.7µM*,-0.8%,?
S=C(NCCN1CCOCC1)N/N=C/c1cccs1,-1.0%,-12.2%,-1.1%,2.33µM*,0.9%,3.29µM*
Cn1c(=O)[nH]c(=O)c2c1nc(N1CCCCCC1)n2CCSc1nc2ccccc2[nH]1,-3.2%,-9.1%,-6.0%,-4.2%,6.6%,2.7%
CN(CC(=O)Nc1ccc(F)c(F)c1F)C(=O)C1COc2ccccc2O1 (centres undefined),.,-9.7%,.,.,5.5%,.
COCCN1C(=O)C(=O)/C(=C(/O)c2ccc(OC(C)C)cc2)C1c1cccnc1 (centres undefined),-12.1%,-20.9%,3.5%,14.7µM*,4.6%,4.9%
